# Over roughly 33,000 sequences, “E-score (-0.5 to 0.5)” has its median near -0.035; the highest 2% begin near 0.34. This excerpt belongs to a sample that is enriched for the highest values.
# Target: T1, Mot3 (UniProt P54785)
# T1 sequence: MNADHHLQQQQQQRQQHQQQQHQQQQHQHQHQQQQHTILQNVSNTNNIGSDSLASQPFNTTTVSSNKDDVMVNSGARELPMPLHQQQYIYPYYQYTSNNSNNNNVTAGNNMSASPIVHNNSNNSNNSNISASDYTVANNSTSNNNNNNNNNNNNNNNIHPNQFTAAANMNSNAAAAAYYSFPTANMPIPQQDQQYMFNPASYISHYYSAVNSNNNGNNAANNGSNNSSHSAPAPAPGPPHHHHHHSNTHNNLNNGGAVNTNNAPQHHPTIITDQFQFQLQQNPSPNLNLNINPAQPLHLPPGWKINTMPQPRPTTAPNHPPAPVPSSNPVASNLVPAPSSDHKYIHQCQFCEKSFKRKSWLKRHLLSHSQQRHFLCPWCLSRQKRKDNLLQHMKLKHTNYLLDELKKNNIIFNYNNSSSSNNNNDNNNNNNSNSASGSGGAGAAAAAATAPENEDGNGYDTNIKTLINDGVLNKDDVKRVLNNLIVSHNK
# Assay: PBM E-score (8-mer binding enrichment) (E-score (-0.5 to 0.5)); higher = stronger / more preferred TF binding
# Settings: protein concentration: 200 nM; construct: GST-full length
# In short: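 E-scores (a modified Wilcoxon-Mann-Whitney statistic) were assigned by the Universal PBM Analysis Suite to every ungapped eight-base word pooled with its reverse complement. The input came from universal all-10-mer Agilent arrays made double-stranded by primer extension and probed with GST-tagged yeast transcription factors at about 100-200 nM. Fluorescent anti-GST detected bound protein, and masliner normalised the scans.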
row,Sequence,PBM E-score
1,ATGTATTG,0.303
2,CAGTTAGC,-0.274
3,AGCAGGAG,-0.0982
4,AAGGAACT,0.416
5,AAGTGCCT,0.48
6,CTGTTAAG,0.259
7,CCCTTAAA,-0.00813
8,CATAGGCG,0.0696
9,CGCGTAAC,0.225
10,GCTTCCTA,0.106
11,CAAGGATG,0.121
12,AAACGCTA,-0.0463
13,GCGGTTCC,0.0435
14,GCGTGTCC,0.0864
15,AAGGTACT,0.364
16,CGCGTAAA,0.392
17,AGGTCGAG,-0.141
18,CTAACACA,0.313
19,TAGTGGAA,-0.00095
20,ATTTTCAA,0.12
21,AGGTTTGG,-0.141
22,TGCCTGAA,0.48
23,AAGGAAGA,-0.0092
24,GAAGGCCA,-0.0342
25,GAGTAATA,0.147

row,Sequence,PBM E-score
1,TGCTTCAA,0.0489
2,CTAACATA,0.156
3,GACATGAA,0.274
4,AACTGGTG,-0.193
5,AACAGAAT,0.0192
6,ACGTAACG,0.0865
7,AAACGTGT,0.344
8,ACGTTGTG,0.137
9,CAAGGCCA,0.0593
10,CGGCATCA,-0.0726
11,CATAGGCC,0.135
12,CATAGGCA,0.476
13,ACCATGTA,0.404
14,CGGTACCG,-0.156
15,AATTCCGG,-0.0255
16,CTGGCACC,-0.232
17,GTAGGTTA,0.22
18,ATGGAAAT,0.0932
19,CGGCACTC,-0.251
20,TCGGTCCA,-0.0654
21,GTGACACA,0.0545
22,AGTACACC,0.052
23,GTTACGTA,0.177
24,CCGGCAAG,-0.0693
25,CGATTTGC,-0.216

row,Sequence,PBM E-score
1,AGGTACAC,0.366
2,ACAGCCGT,-0.24
3,GCGGCACC,-0.159
4,AGGTTGAG,0.0336
5,AGTGCCGA,-0.324
6,CAAGGGGC,-0.148
7,CCAGGAAC,0.406
8,GAGTCGAA,-0.0456
9,ACTACACT,0.181
10,GTAGGCCA,0.00764
11,CACACGAA,0.165
12,CCATGTAA,0.411
13,ATAACATG,0.36
14,GTCCTCCA,-0.175
15,AGGTACAG,0.332
16,ATTGCCAC,-0.0828
17,CCATGATC,-0.251
18,TAAAGGAA,0.383
19,AAGGGTAT,-0.018
20,ATAGCGAT,-0.11
21,TAAATGTA,0.346
22,CTGTTTTA,0.0859
23,AACCAGCT,0.0762
24,AATGCCCG,-0.316
25,CAATGAGG,-0.197

row,Sequence,PBM E-score
1,ATTGGAGA,-0.179
2,TACACGCA,0.346
3,AGGTAATG,0.279
4,CAACAACA,0.315
5,CAGGTAAA,0.383
6,GAAAGGTA,0.228
7,CTATTACA,0.378
8,AGGAGGGG,-0.156
9,AAGCAACT,-0.0233
10,CGATGGCC,-0.268
11,AGCAGGTA,0.328
12,AATGTCAA,0.0969
13,GGAGCGCA,-0.281
14,AAAAGGCG,0.278
15,CTGCCTCA,-0.15
16,ACTTTCCT,0.383
17,ATACCTGA,0.0776
18,AGTCCCCA,-0.348
19,ATTAACAA,0.328
20,CTTACATC,0.163
21,ACCATGTG,0.0765
22,CCACTCGA,-0.0827
23,ATGCGGCA,-0.115
24,CCAAATAG,0.00768
25,GTCGCACA,-0.125

row,Sequence,PBM E-score
1,ACTGCCTA,0.199
2,CACTACGG,-0.1
3,ACATTACA,0.357
4,TAGGCACA,0.491
5,CGAGAACG,-0.206
6,GTGTTAAA,0.384
7,GAATTACC,0.0992
8,ATCCGGAG,-0.0342
9,AGTGTAAT,0.308
10,AAACAGGC,0.301
11,GGACCGCC,-0.212
12,TACATGAA,0.375
13,TCAGACCA,-0.201
14,CAGGTACG,0.409
15,GCAGGTAC,0.452
16,TGTCGACA,0.111
17,ATTACACG,0.435
18,AGGATACA,0.157
19,AAACAGCT,-0.268
20,ACGTTAAA,0.3
21,GGAGACCC,-0.0421
22,CGTTCCTA,0.455
23,AAAAGGAA,0.36
24,ACAACTGG,-0.229
25,AGTTAGAT,0.0673

row,Sequence,PBM E-score
1,AGAGACGA,-0.246
2,ACGATCCA,-0.0439
3,GGGTACAA,-0.012
4,CTCTACCA,-0.192
5,AAGGTATG,0.0554
6,GAAAGGGA,0.0421
7,CGGTCTCC,-0.283
8,ACAAGGCC,0.0968
9,CAGTGTAG,0.154
10,AGAGAAAA,-0.0157
11,ACACGGGT,0.348
12,CCTACTTC,-0.0137
13,AGGAACTA,0.38
14,GGGAGGTA,0.0239
15,ACACTGGC,0.00843
16,GACAGGTA,0.25
17,ACGTTCCG,-0.144
18,ATCTGAAA,-0.0689
19,CCTGACCG,-0.159
20,ACAAGGCA,0.449
21,GGACAAAC,0.0402
22,ACAGGTTA,0.155
23,CCTGCAGC,0.0434
24,AGGTACGG,0.39
25,CAACACGC,0.322

row,Sequence,PBM E-score
1,GCGTTTCC,0.0476
2,AACGTGCG,0.0588
3,ATTAGAAC,0.0827
4,ATTACGTA,0.354
5,CCGCAAAC,-0.0792
6,CCAACTCC,-0.135
7,CGCACGTA,0.154
8,ACGGAACT,-0.186
9,ATCTCCGA,-0.0589
10,GTCTGTAA,0.149
11,AAGACAGA,0.149
12,AACCTGTG,0.357
13,AAGGCTGC,-0.00639
14,CGTGTATA,0.4
15,CGCAGGAA,0.356
16,CCCTTGTA,0.237
17,AGATGTAT,0.133
18,ATGTAATG,0.395
19,AGGGAAAT,-0.0244
20,AATGTAGG,0.191
21,GAGGCACA,0.47
22,AGGACACG,0.071
